Laboratory results from PMC7862700, “An all-to-all approach to the identification of sequence-specific readers for epigenetic DNA modifications on cytosine”.

How the values were obtained:
Experiment in all cases: DAPPL (digital affinity profiling via proximity ligation, sequencing); 10 mM Tris-HCl pH 7.5, 50 mM NaCl, 1 mM DTT, 4% glycerol, room temperature, 30 min; GST-TFs on glutathione beads, 16-mer random dsDNA library, 0.1% formaldehyde crosslink after washing; high values mean tight binding
Settings in all cases: protein: recombinant; tags: N-terminal GST; dsDNA, one strand shown
FLI1 = target: T1, FLI1 (Homo sapiens, UniProt Q01543 1-452)
T1 sequence: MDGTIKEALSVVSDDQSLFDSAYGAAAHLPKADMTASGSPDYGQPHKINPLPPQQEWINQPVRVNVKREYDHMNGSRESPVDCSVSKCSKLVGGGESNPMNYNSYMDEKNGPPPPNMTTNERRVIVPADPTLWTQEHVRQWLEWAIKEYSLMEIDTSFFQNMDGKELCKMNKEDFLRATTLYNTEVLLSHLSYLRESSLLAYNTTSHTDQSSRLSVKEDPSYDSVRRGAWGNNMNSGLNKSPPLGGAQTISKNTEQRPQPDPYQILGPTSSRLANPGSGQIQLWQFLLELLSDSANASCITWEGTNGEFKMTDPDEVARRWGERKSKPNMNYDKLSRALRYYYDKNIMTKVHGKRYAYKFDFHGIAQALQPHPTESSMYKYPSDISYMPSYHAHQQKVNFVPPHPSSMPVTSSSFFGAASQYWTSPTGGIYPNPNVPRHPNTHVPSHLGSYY
Outline: (§1)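 Pools were built from human transcription factors expressed in yeast as GST fusions, captured on glutathione beads and DNA-barcoded, along with a tag-only sample. Incubation with 200 nmole of a 16-mer random double-stranded DNA library lasted 30 min at room temperature in Tris/NaCl/DTT/glycerol buffer, and was followed by washing, 0.1% formaldehyde crosslinking, proximity ligation, PCR amplification and Illumina NextSeq500 sequencing. Binding signal is the quotient of each hexamer's read frequency for a factor and its frequency for the tag-only sample.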

ELK1 = target: T2, ELK1 (Homo sapiens, UniProt P19419 1-428)
T2 sequence: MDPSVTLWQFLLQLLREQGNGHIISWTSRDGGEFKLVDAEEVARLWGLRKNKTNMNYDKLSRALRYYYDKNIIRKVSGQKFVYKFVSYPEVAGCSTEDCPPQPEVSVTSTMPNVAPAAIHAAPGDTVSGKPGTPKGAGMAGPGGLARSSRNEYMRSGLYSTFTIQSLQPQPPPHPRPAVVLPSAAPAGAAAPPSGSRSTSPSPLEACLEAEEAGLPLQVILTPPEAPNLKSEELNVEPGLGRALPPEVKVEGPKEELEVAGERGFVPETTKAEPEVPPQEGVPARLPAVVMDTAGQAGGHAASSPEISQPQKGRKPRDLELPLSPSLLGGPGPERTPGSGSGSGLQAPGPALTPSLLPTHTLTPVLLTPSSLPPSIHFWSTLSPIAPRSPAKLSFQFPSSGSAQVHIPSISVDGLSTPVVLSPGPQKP
Outline: as §1

GABPA = target: T3, GABPA (Homo sapiens, UniProt Q06546 1-454)
T3 sequence: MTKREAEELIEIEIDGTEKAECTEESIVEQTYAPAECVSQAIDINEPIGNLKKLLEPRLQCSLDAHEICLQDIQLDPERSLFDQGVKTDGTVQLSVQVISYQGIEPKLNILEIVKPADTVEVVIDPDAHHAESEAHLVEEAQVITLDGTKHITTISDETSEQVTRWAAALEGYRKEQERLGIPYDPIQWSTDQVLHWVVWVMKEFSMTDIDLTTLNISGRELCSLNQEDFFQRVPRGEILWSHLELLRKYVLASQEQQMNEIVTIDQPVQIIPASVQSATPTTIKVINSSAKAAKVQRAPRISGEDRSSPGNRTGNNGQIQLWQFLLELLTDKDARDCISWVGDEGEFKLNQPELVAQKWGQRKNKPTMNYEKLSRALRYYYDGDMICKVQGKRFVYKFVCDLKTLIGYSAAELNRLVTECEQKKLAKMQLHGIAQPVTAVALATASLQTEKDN
Outline: as §1

ERG = target: T4, ERG (Homo sapiens, UniProt P11308 1-479)
T4 sequence: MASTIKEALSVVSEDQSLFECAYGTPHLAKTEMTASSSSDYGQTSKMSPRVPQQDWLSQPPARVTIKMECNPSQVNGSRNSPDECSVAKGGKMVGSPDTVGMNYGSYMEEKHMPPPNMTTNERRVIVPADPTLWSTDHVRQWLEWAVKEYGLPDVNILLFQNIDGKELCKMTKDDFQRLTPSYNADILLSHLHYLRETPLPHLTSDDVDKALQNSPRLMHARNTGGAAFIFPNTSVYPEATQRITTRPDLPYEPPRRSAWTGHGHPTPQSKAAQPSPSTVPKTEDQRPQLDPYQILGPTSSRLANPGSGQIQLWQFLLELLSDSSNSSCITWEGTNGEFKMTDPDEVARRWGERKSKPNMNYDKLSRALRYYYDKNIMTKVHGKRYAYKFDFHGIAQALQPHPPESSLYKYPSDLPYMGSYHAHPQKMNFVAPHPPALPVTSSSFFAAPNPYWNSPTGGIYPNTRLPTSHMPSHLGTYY
Outline: as §1

ELF1 = ELF1 (Homo sapiens, UniProt P32519 1-619)
Chain of ELF1 (P32519 whole entry): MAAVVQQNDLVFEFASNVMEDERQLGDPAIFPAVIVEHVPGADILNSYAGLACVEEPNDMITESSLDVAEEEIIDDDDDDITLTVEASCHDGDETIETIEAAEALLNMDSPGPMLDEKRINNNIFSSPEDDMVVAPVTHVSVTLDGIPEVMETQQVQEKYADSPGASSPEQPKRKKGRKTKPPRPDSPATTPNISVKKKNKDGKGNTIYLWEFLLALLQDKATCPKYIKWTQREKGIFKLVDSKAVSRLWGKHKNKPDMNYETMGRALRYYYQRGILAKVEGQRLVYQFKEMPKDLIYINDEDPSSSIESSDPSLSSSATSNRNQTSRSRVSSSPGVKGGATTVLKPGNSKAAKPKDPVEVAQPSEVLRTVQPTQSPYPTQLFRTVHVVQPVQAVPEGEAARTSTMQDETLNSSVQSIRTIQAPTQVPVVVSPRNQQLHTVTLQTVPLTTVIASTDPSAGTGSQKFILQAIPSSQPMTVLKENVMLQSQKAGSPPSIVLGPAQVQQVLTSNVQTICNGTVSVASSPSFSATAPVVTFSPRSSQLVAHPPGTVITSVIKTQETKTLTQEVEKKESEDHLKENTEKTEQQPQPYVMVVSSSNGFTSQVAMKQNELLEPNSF
Outline: as §1

EHF = target: T5, EHF (Homo sapiens, UniProt Q9NZC4 1-300)
T5 sequence: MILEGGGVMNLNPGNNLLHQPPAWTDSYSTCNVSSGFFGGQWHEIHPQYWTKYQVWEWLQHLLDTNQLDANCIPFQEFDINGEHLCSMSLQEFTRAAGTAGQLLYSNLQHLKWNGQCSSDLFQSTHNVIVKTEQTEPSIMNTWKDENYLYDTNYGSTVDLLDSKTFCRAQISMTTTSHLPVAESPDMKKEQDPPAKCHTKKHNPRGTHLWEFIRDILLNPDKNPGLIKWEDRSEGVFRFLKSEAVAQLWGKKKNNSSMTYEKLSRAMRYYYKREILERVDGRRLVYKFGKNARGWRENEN
Outline: as §1

SPI1 [1] = target: SPI1 (Homo sapiens, UniProt P17947 1-270)
Outline: as §1

SPIB = SPIB (Homo sapiens, UniProt Q01892 1-262)
Chain of SPIB (Q01892 whole entry): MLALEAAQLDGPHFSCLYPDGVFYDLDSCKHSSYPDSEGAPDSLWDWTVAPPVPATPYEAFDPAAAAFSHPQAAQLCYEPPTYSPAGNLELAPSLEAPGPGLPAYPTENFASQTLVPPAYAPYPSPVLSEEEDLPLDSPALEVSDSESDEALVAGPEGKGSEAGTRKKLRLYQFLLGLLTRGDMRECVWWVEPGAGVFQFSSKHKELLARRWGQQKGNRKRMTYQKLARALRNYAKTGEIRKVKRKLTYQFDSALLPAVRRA
Outline: as §1

ELK3 = target: T6, ELK3 (Homo sapiens, UniProt P41970 1-407)
T6 sequence: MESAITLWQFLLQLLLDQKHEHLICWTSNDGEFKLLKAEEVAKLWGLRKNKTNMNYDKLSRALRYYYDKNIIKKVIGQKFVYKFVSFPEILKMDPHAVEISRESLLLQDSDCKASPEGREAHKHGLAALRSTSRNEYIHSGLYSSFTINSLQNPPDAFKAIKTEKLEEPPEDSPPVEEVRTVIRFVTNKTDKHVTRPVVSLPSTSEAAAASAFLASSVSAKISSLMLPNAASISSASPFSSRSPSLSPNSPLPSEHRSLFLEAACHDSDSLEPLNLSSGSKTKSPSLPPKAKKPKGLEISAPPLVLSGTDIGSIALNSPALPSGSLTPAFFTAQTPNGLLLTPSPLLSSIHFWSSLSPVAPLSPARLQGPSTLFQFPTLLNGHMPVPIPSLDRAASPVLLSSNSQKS
Outline: as §1

SPI1 [2] = target: SPI1 (Homo sapiens, UniProt P17947 1-270); remark: listed apart in the source
Outline: as §1

Sequence: GGAAGT
- binding signal (FLI1): 2.88 fold enrichment (6-mer frequency, TF over GST control)
- binding signal (ELK1): 3.29 fold enrichment (6-mer frequency, TF over GST control)
- binding signal (GABPA): 2.57 fold enrichment (6-mer frequency, TF over GST control)
- binding signal (ERG): 3.6 fold enrichment (6-mer frequency, TF over GST control)
- binding signal (ELF1): 2.87 fold enrichment (6-mer frequency, TF over GST control)
- binding signal (EHF): 3.23 fold enrichment (6-mer frequency, TF over GST control)
- binding signal (SPI1 [1]): 4.86 fold enrichment (6-mer frequency, TF over GST control)
- binding signal (SPIB): 3.19 fold enrichment (6-mer frequency, TF over GST control)
- binding signal (ELK3): 3.36 fold enrichment (6-mer frequency, TF over GST control)

Sequence: CCGAGC
- binding signal (FLI1): 1.17 fold enrichment (6-mer frequency, TF over GST control)
- binding signal (ELK1): 1.25 fold enrichment (6-mer frequency, TF over GST control)
- binding signal (GABPA): 1.2 fold enrichment (6-mer frequency, TF over GST control)
- binding signal (ERG): 1.11 fold enrichment (6-mer frequency, TF over GST control)
- binding signal (ELF1): 1.15 fold enrichment (6-mer frequency, TF over GST control)
- binding signal (EHF): 1.12 fold enrichment (6-mer frequency, TF over GST control)
- binding signal (SPI1 [2]): 1.12 fold enrichment (6-mer frequency, TF over GST control)
- binding signal (SPIB): 1.19 fold enrichment (6-mer frequency, TF over GST control)

Sequence: GTATAA
- binding signal (FLI1): 1.02 fold enrichment (6-mer frequency, TF over GST control)
- binding signal (ELK1): 1.21 fold enrichment (6-mer frequency, TF over GST control)
- binding signal (GABPA): 1.06 fold enrichment (6-mer frequency, TF over GST control)
- binding signal (ERG): 1.06 fold enrichment (6-mer frequency, TF over GST control)
- binding signal (ELF1): 1.06 fold enrichment (6-mer frequency, TF over GST control)
- binding signal (EHF): 1.09 fold enrichment (6-mer frequency, TF over GST control)
- binding signal (SPI1 [2]): 1.12 fold enrichment (6-mer frequency, TF over GST control)
- binding signal (SPIB): 1.19 fold enrichment (6-mer frequency, TF over GST control)

Sequence: AACACC
- binding signal (FLI1): 1.19 fold enrichment (6-mer frequency, TF over GST control)
- binding signal (ELK1): 1.18 fold enrichment (6-mer frequency, TF over GST control)
- binding signal (GABPA): 1.11 fold enrichment (6-mer frequency, TF over GST control)
- binding signal (ERG): 1.15 fold enrichment (6-mer frequency, TF over GST control)
- binding signal (ELF1): 1.11 fold enrichment (6-mer frequency, TF over GST control)
- binding signal (EHF): 1.12 fold enrichment (6-mer frequency, TF over GST control)
- binding signal (SPI1 [2]): 1.04 fold enrichment (6-mer frequency, TF over GST control)
- binding signal (SPIB): 1.16 fold enrichment (6-mer frequency, TF over GST control)

Sequence: CGAAAG
- binding signal (FLI1): 1.15 fold enrichment (6-mer frequency, TF over GST control)
- binding signal (ELK1): 1.13 fold enrichment (6-mer frequency, TF over GST control)
- binding signal (GABPA): 1.08 fold enrichment (6-mer frequency, TF over GST control)
- binding signal (ERG): 1.04 fold enrichment (6-mer frequency, TF over GST control)
- binding signal (ELF1): 1.09 fold enrichment (6-mer frequency, TF over GST control)
- binding signal (EHF): 1.01 fold enrichment (6-mer frequency, TF over GST control)
- binding signal (SPI1 [2]): 1.16 fold enrichment (6-mer frequency, TF over GST control)
- binding signal (SPIB): 1.06 fold enrichment (6-mer frequency, TF over GST control)

Sequence: TGACGA
- binding signal (FLI1): 1.06 fold enrichment (6-mer frequency, TF over GST control)
- binding signal (ELK1): 1.12 fold enrichment (6-mer frequency, TF over GST control)
- binding signal (GABPA): 1.21 fold enrichment (6-mer frequency, TF over GST control)
- binding signal (ERG): 1.07 fold enrichment (6-mer frequency, TF over GST control)
- binding signal (ELF1): 1.14 fold enrichment (6-mer frequency, TF over GST control)
- binding signal (EHF): 1.04 fold enrichment (6-mer frequency, TF over GST control)
- binding signal (SPI1 [2]): 1.03 fold enrichment (6-mer frequency, TF over GST control)
- binding signal (SPIB): 1.17 fold enrichment (6-mer frequency, TF over GST control)

Sequence: CTGTTG
- binding signal (FLI1): 1.08 fold enrichment (6-mer frequency, TF over GST control)
- binding signal (ELK1): 1.02 fold enrichment (6-mer frequency, TF over GST control)
- binding signal (GABPA): 1.11 fold enrichment (6-mer frequency, TF over GST control)
- binding signal (ERG): 1.09 fold enrichment (6-mer frequency, TF over GST control)
- binding signal (ELF1): 1.1 fold enrichment (6-mer frequency, TF over GST control)
- binding signal (EHF): 1.13 fold enrichment (6-mer frequency, TF over GST control)
- binding signal (SPI1 [2]): 1.16 fold enrichment (6-mer frequency, TF over GST control)
- binding signal (SPIB): 1.15 fold enrichment (6-mer frequency, TF over GST control)

Sequence: CGGAAG
- binding signal (FLI1): 2.85 fold enrichment (6-mer frequency, TF over GST control)
- binding signal (ELK1): 3.3 fold enrichment (6-mer frequency, TF over GST control)
- binding signal (GABPA): 2.61 fold enrichment (6-mer frequency, TF over GST control)
- binding signal (ERG): 3.44 fold enrichment (6-mer frequency, TF over GST control)
- binding signal (ELF1): 2.8 fold enrichment (6-mer frequency, TF over GST control)
- binding signal (EHF): 3.07 fold enrichment (6-mer frequency, TF over GST control)
- binding signal (SPI1 [1]): 3.49 fold enrichment (6-mer frequency, TF over GST control)
- binding signal (SPIB): 3.01 fold enrichment (6-mer frequency, TF over GST control)
- binding signal (ELK3): 3.41 fold enrichment (6-mer frequency, TF over GST control)
